# Results as given in ChEMBL document CHEMBL1961873, “Compounds: GSK PKIS; Assays: Nanosyn kinase panel” (2012).
# Columns and labels:
# [1] = molecular target: Casein kinase I isoform gamma-2 (Homo sapiens) (UniProt P78368); conditions: at 1 µM
# [2] = molecular target: Casein kinase I isoform gamma-3 (Homo sapiens) (UniProt Q9Y6M4); conditions: at 0.1 µM
# [3] = molecular target: Casein kinase I isoform gamma-3 (Homo sapiens) (UniProt Q9Y6M4); conditions: at 1 µM
# [4] = molecular target: Cyclin-dependent kinase 1 (Homo sapiens) (UniProt P06493); conditions: at 0.1 µM
# Sequence of Cyclin-dependent kinase 1 (Homo sapiens) (P06493 whole entry, looked up): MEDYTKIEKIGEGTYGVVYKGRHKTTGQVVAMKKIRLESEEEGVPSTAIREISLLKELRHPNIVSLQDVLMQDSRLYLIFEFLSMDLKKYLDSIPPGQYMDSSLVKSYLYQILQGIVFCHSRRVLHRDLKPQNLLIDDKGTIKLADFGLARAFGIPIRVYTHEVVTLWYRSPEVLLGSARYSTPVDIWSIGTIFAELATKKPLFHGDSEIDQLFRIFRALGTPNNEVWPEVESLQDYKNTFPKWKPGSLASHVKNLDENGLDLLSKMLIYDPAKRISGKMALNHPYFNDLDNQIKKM
# [5] = molecular target: Cyclin-dependent kinase 1 (Homo sapiens) (UniProt P06493); conditions: at 1 µM
# [6] = molecular target: Cyclin-dependent kinase 2 (Homo sapiens) (UniProt P24941); conditions: at 0.1 µM
# [7] = molecular target: Cyclin-dependent kinase 2 (Homo sapiens) (UniProt P24941); conditions: at 1 µM
# [8] = molecular target: Cyclin-dependent kinase 2 (Homo sapiens) (UniProt P24941); conditions: at 0.1 µM; remark: listed apart in the source
# [9] = molecular target: Cyclin-dependent kinase 2 (Homo sapiens) (UniProt P24941); conditions: at 1 µM; remark: listed apart in the source
# [10] = molecular target: T1, CDK3/Cyclin E (Homo sapiens) (UniProt P24864+Q00526); conditions: at 0.1 µM
# T1 sequence (P24864 whole entry, looked up): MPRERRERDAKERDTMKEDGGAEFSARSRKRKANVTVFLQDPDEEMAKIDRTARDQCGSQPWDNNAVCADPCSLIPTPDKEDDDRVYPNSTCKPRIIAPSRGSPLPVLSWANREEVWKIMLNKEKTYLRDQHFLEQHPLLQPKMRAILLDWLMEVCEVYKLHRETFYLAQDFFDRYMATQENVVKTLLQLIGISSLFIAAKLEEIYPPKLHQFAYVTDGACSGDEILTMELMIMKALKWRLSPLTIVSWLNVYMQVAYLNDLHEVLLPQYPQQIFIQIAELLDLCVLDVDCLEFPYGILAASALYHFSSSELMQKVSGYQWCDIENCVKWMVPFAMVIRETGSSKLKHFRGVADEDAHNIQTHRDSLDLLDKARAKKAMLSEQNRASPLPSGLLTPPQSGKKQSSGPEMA
# T1 sequence (Q00526 whole entry, looked up): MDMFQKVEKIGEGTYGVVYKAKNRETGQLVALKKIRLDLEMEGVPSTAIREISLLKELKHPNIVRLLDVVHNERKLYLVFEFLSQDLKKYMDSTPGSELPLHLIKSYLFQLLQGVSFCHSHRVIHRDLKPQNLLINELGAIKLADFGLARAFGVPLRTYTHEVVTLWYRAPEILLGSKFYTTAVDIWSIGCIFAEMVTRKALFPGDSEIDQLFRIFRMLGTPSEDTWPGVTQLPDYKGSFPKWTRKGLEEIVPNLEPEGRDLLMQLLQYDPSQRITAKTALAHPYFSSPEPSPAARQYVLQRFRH
# [11] = molecular target: T1, CDK3/Cyclin E (Homo sapiens); conditions: at 1 µM
# [12] = molecular target: Cyclin-dependent kinase 4 (Homo sapiens) (UniProt P11802); conditions: at 0.1 µM
# Sequence of Cyclin-dependent kinase 4 (Homo sapiens) (P11802 whole entry): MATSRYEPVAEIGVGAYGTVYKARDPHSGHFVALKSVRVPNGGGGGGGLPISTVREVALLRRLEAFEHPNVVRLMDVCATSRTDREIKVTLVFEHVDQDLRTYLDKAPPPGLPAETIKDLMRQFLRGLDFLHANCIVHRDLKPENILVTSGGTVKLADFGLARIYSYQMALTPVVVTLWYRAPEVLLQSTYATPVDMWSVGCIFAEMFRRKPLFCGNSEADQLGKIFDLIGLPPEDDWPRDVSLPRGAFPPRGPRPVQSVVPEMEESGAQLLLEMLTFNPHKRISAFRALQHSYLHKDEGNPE
# [13] = molecular target: Cyclin-dependent kinase 4 (Homo sapiens) (UniProt P11802); conditions: at 1 µM
# [14] = molecular target: Cyclin-dependent kinase 5 (Homo sapiens) (UniProt Q00535); conditions: at 0.1 µM
# Sequence of Cyclin-dependent kinase 5 (Homo sapiens) (Q00535 whole entry, looked up): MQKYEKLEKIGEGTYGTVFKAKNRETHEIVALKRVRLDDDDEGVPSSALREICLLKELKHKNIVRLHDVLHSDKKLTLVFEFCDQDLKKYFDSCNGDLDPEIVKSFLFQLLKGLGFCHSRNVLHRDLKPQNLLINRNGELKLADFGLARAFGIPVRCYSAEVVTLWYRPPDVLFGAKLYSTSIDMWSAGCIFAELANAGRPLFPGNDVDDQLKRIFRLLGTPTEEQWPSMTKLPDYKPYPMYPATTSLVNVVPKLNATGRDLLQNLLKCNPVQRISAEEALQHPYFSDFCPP
# [15] = molecular target: Cyclin-dependent kinase 5 (Homo sapiens) (UniProt Q00535); conditions: at 1 µM
# [16] = molecular target: Cyclin-dependent kinase 6 (Homo sapiens) (UniProt Q00534); conditions: at 0.1 µM
# Sequence of Cyclin-dependent kinase 6 (Homo sapiens) (Q00534 whole entry): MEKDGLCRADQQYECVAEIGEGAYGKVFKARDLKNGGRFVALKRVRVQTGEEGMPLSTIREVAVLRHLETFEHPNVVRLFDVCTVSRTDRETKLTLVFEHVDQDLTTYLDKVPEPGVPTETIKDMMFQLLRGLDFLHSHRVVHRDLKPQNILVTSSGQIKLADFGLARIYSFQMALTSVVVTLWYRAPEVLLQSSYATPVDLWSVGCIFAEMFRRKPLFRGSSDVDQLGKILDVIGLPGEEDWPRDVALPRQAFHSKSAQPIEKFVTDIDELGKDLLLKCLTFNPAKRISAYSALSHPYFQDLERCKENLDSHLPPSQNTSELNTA
# [17] = molecular target: Cyclin-dependent kinase 6 (Homo sapiens) (UniProt Q00534); conditions: at 1 µM
# [18] = molecular target: Dual specificity protein kinase CLK2 (Homo sapiens) (UniProt P49760); conditions: at 0.1 µM
# Sequence of Dual specificity protein kinase CLK2 (Homo sapiens) (P49760 whole entry, looked up): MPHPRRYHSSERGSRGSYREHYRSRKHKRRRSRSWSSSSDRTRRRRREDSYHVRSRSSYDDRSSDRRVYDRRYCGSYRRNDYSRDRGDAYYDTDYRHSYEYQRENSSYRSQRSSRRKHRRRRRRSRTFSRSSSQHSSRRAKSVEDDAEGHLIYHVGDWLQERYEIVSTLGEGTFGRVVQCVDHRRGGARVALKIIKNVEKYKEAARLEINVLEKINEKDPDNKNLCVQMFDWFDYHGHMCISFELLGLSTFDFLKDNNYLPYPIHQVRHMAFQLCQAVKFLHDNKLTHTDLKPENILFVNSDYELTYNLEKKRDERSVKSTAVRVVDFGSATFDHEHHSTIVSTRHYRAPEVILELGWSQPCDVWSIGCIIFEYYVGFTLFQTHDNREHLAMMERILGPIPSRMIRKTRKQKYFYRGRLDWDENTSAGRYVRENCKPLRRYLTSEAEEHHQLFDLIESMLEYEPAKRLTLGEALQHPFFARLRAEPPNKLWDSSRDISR
# [19] = molecular target: Dual specificity protein kinase CLK2 (Homo sapiens) (UniProt P49760); conditions: at 1 µM
# [20] = molecular target: Dual specificity protein kinase CLK3 (Homo sapiens) (UniProt P49761); conditions: at 0.1 µM
# Sequence of Dual specificity protein kinase CLK3 (Homo sapiens) (P49761 whole entry, looked up): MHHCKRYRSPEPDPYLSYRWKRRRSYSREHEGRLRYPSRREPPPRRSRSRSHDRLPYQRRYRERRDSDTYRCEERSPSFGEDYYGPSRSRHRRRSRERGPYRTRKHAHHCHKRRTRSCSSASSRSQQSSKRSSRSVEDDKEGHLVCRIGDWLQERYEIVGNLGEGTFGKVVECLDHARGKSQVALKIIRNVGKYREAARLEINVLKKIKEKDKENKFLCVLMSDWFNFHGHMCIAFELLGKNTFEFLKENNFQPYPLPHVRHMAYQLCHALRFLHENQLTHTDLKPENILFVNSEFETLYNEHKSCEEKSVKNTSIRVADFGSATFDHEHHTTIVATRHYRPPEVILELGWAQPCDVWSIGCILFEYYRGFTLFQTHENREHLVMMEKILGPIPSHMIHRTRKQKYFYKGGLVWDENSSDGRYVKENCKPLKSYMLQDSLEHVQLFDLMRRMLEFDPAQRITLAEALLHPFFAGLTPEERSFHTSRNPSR
# Sequence of Casein kinase I isoform gamma-3 (Homo sapiens) (Q9Y6M4 whole entry, looked up, canonical isoform): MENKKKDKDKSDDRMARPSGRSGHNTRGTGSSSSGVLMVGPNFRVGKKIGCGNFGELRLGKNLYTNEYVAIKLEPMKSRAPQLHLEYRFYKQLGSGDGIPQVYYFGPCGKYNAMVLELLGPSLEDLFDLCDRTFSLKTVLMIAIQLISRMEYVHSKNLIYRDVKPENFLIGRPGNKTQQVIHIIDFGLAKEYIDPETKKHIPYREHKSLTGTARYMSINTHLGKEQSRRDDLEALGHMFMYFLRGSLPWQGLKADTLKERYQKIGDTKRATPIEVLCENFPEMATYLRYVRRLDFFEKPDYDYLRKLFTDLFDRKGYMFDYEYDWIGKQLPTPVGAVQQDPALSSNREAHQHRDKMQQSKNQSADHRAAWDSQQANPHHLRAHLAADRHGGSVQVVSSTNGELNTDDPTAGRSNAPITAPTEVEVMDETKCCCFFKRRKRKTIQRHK
# Sequence of Casein kinase I isoform gamma-2 (Homo sapiens) (P78368 whole entry, looked up, canonical isoform): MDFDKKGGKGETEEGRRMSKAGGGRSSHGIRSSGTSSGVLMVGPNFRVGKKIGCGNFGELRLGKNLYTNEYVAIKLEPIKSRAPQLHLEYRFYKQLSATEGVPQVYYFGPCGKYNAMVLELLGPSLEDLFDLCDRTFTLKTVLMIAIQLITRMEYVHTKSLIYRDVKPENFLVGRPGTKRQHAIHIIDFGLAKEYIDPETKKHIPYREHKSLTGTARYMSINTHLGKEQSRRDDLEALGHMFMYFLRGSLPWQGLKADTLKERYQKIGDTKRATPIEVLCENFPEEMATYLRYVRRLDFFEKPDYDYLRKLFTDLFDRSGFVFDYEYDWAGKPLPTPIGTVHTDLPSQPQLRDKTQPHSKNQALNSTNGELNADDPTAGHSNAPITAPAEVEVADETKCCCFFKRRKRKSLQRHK
SMILES,inhibition [1] [%],inhibition [2] [%],inhibition [3] [%],inhibition [4] [%],inhibition [5] [%],inhibition [6] [%],inhibition [7] [%],inhibition [8] [%],inhibition [9] [%],inhibition [10] [%],inhibition [11] [%],inhibition [12] [%],inhibition [13] [%],inhibition [14] [%],inhibition [15] [%],inhibition [16] [%],inhibition [17] [%],inhibition [18] [%],inhibition [19] [%],inhibition [20] [%]
CN1CCN(CCCNc2nc3ccc(Oc4ccc(NC(=O)Nc5cc(C(F)(F)F)ccc5F)cc4)cc3[nH]2)CC1,-2.41,-3.59,-4.66,-2.5,-3.79,-3.51,5.29,-2.32,-2.03,0.7,2.2,-3.04,-2.88,-2.74,-3.46,-4.09,-1.64,2.17,1.41,-3.87
O=C(Nc1ccc(Oc2ccc3[nH]c(NC(=O)c4ccccc4)nc3c2)cc1)Nc1cc(C(F)(F)F)ccc1F,2.09,1.5,2.93,0.28,3.27,0.68,4.24,2.28,4.67,1.65,-1.42,3.17,4.9,0.47,3.03,2.76,4.46,0.71,1.05,1.59
O=C(Nc1n[nH]c2nc(-c3ccco3)ccc12)C1CC1,1.22,-1.28,0.46,-0.24,2.61,3.24,6.79,-0.16,3.89,0.19,4.64,1.89,2.71,-0.11,1.68,3.9,8.22,-0.38,-0.4,0.26
COc1ccc(-c2ccc3c(NC(=O)C4CC4)n[nH]c3n2)cc1,1.22,1.89,2.61,0.44,4.03,1.61,10.7,1.4,4.59,2.19,3.03,1.65,11.4,0.42,2.12,5.98,38,0.68,1.56,0.83
CCC(=O)Nc1ccc(C)c(-c2ccc(C(=O)NCC3CC3)cc2)c1,3.16,1.58,1.61,2.88,2.38,3.84,3.06,3.5,4.47,-1.57,-2.39,3.38,5.05,1.58,1.54,0.4,0,0.05,-0.08,0.16
CCS(=O)(=O)c1ccc(OC)c(Nc2ncc(-c3cccc(-c4ccccc4F)c3)o2)c1,-0.35,0.39,0.12,0.67,2.37,1.76,7.78,0.27,3.78,0.64,1.22,0.53,-0.45,0.5,3.33,0.01,1.94,5.83,36.9,2.7
CS(=O)(=O)CCNCc1cc(-c2cc3c(Nc4ccc(OCc5cccc(F)c5)c(Cl)c4)ncnc3s2)cs1,4.61,3.07,1.92,2.55,0.45,3.05,1.47,1.9,4.94,-3.37,-0.74,2.57,4.29,0.44,0.56,-2.32,-0.13,2.41,2.14,2.21
c1ccc(-c2n[nH]cc2-c2ccnc(-c3ccc(OCCN4CCOCC4)cc3)c2)nc1,-2.28,-0.5,2.07,5.08,4.83,0.41,0.03,4.78,4.73,5.94,3.2,5.35,6.08,5.7,4.87,1.73,4.81,2.87,3.2,0.66
COc1cc(Nc2ncc(-c3ccccc3)o2)cc(OC)c1OC,-0.69,-0.27,-0.18,0.44,6.1,0.56,9.21,0.79,6.45,0.2,5.95,0.45,1.93,0.52,6.19,0.43,3.26,0.35,3.33,0.69
C/C(Nc1ccc(S(N)(=O)=O)cc1)=C1/C(=O)Nc2ccccc21,18.7,-1.23,19.1,0.68,14.5,7.75,56,8.8,48.1,9.17,50.1,3.5,32,8.67,44.7,37,74.7,0.33,2.45,-0.03
NC(=O)c1ccc(Oc2nccc(-c3c(-c4ccc(F)cc4)ncn3C3CCNCC3)n2)cc1,7.07,4.74,9.02,3.25,1.41,3.34,3.6,3.03,4.26,-3.59,1.23,3.18,3.14,1.5,1.61,-4.69,-0.8,1.44,6.51,2.43
COc1cc2ncn(-c3cc(OCCc4ccccc4)c(C(N)=O)s3)c2cc1OC,7.82,2.44,6.34,0.36,1.62,0.55,3.19,2.3,5.22,1.71,0.51,1.86,1.87,0.7,1.45,-3.45,2.54,1.3,2.64,0.57
O=C(Nc1n[nH]c2cc(-c3ccccc3)ccc12)C1CC1,4.84,4.39,4.52,0.9,5.76,3.52,11.2,4.57,8.54,2.98,4.6,3.5,9.81,1.28,5.17,1.28,23.7,1.71,2.28,0.78
O=C(NCC1CC1)c1ccc(-c2cccc(C(=O)NC3CC3)c2)cc1,2.47,0.19,2.3,-0.46,1.27,1.17,9.03,2.3,2.72,-0.72,2.64,2.46,2.18,0.16,0.99,5.87,-0.5,-0.19,1.77,0.44
NS(=O)(=O)c1ccc(N/N=C2\C(=O)Nc3ccc(-c4cnco4)cc32)cc1,0.36,-3.27,0.29,32.6,66.8,85.8,94.4,67.2,74.7,50,89.2,6.57,42,50.2,71.8,9.49,50.3,5.36,35.9,-3.12
O=C(Nc1n[nH]c2cc(-c3cc(F)ccc3F)ccc12)C1CC1,3.38,1.27,2.99,1.12,7.47,2.01,17.3,2.48,11.6,2.32,5.19,1.96,8.77,0.68,5.38,4.69,39.6,-0.48,1.29,0.11
COc1cc(C)c(N(C)C(=O)CN(C)C)cc1Nc1nc(Nc2cccc(F)c2C(N)=O)c2cc[nH]c2n1,10.4,-0.15,26.6,-4.66,-4.18,-3.41,1.23,-2.41,-2.88,-0.03,0.55,-3.32,-2.23,-3.87,-4.34,-3.28,-2.66,2.65,12.6,-5.35
C[C@@H](Oc1cc(-n2cnc3ccc(OCC4CCN(C)CC4)cc32)sc1C(N)=O)c1ccccc1Cl,7.87,3.89,5.6,1.74,3.79,3.1,4.03,2.66,5.46,-2.62,-1.61,2.79,7.39,1.33,3.11,0.41,0.37,1.46,7.9,1.64
CCc1ccc(Oc2nccc(-c3c(-c4ccc(F)cc4)ncn3C3CCNCC3)n2)cc1,11.5,6.23,30,2.36,2.02,3.63,2.75,2.03,2.75,-2.23,-3.4,1.49,2.34,0.94,2.25,-3.34,-4.3,1.29,3.58,0.96
NC(=O)c1cc(-c2ccncc2)cc(-c2ccccc2)c1N,4.95,4.56,4.47,-0.45,1.56,2.79,5.38,4.07,3.97,4.6,-0.18,2.8,2.69,0.58,0.44,-1.43,2.3,1.45,1.33,1.22
CCc1cccc(CC)c1/C=C/c1cncc(C(=O)NC)c1,5.11,2.87,4.99,-0.08,1.65,1.26,3.61,2.79,4.02,-0.92,1.62,3.61,4.03,0.43,1.68,3.11,2.84,-1.55,3.8,1.35
Cc1ccc(C(=O)NC(C)C)cc1-c1ccc(C(=O)NCC2CC2)cc1,-3.47,-2.79,-1.44,0.57,2.57,0.33,-0.04,-0.92,0.52,1.57,-1.55,-0.49,0.6,0.55,2.73,-1.81,-0.75,-1.1,-0.78,-0.64
COc1ccc2ncn(-c3cc(O[C@H](C)c4ccccc4Cl)c(C(N)=O)s3)c2c1,0.41,-0.98,-2.81,-3.45,-2.45,-2.63,-1.27,-1.28,1.93,-2.44,-2.98,-2.27,-0.19,-3.87,-2.17,-3.71,-2.1,0.43,0.2,-2.29
CN(C)c1ccc2c(c1)/C(=C/Nc1ccc(S(N)(=O)=O)cc1)C(=O)N2,1.27,0.48,0.92,6.23,33.9,21.8,82.6,16.3,54,5.6,38.9,11.3,43.5,16.2,57,4.7,48.2,1.72,11,0.66
